Data from PubChem BioAssay.
Activity calls are given as the source filed them.

experiment: JC-1 mitochondrial signal, unstimulated HepG2 cells – cell-based, JC-1 fluorescence, 24 h, 100 nL compound, profiling panel (AID 1167); settings: HepG2 mitochondrial potential, higher = more signal
Note: test concentration not given here.

| Structure (SMILES) | z-score |
| --- | --- |
| C[C@@H](c1ccccc1)N1C(=O)[C@H]2[C@H]3[C@H](O)[C@H](O)CC(=NOC[C@@H](O)COCc4ccco4)[C@H]3CC[C@H]2C1=O | -0.137 |
| COc1ccc(O[C@H]2C=C[C@@H](C#Cc3ccccc3)O[C@@H]2CO)cc1 | -1.19 |
| COC(=O)[C@@H]1CC[C@H](C)[C@@H](c2ccc(Br)cc2)N1C[C@@H](O)CN=[N+]=[N-] | 0.462 |
| CC(C)=CCCC(C)=CCON=C1C[C@@H](O)[C@@H](O)[C@@H]2[C@@H]3C(=O)N(Cc4ccc5c(c4)OCO5)C(=O)[C@@H]3CC[C@@H]12 | -0.0991 |

experiment: JC-1 mitochondrial signal, unstimulated adipocytes – cell-based, JC-1 fluorescence, 3T3-L1 adipocytes, 24 h, 100 nL compound, profiling panel (AID 1168); settings: JC-1 mitochondrial fluorescence, higher = more signal, called active from +8 up or from −8 down

| Structure (SMILES) | z-score |
| --- | --- |
| C=CC[C@@H]1C=C[C@H](ON=CC[C@@H]2C=C[C@H](OC(C)=O)[C@@H](COC(C)=O)O2)[C@@H](CO)O1 | -0.01 (inactive) |
| C=CC[C@@H]1C=C[C@H](ON=C(C)CCN2CCCc3nc(C)c(C)cc32)[C@@H](CO)O1 | 0.0489 (inactive) |
| CC(=O)OC[C@H]1O[C@H](CC=NO[C@H](C)c2cn([C@@H]3COC[C@H]3O)nn2)C=C[C@@H]1OC(C)=O | 1.13 (inactive) |
| CC(=O)OC[C@H]1O[C@H](CCON=C(C)CCN2CCCc3nc(C)c(C)cc32)C=C[C@@H]1OC(C)=O | -0.805 (inactive) |
| CO[C@H]1COC(=O)[C@H](CCSC)NC(=O)CC=C[C@@H](C)[C@H](OC)COC(=O)[C@@H](OCc2ccccc2)C=C[C@@H]1C | -1.75 (inactive) |
| CN1CCc2nc(-c3ccccc3)c(-c3ccccc3)cc2C1 | -0.53 (inactive) |
| CON=C(C)CCN1CCc2nc(-c3ccccc3)c(-c3ccccc3)cc2C1 | -0.144 (inactive) |
| CCN1C(=O)[C@H]2[C@@H]3C(=CC[C@H]2C1=O)C(=O)[C@H]1O[C@H]1[C@H]3O | 0.772 (inactive) |
| CC(C)C(=O)N[C@H]1CCCN1C(=O)C=Cc1ccccc1 | -0.288 (inactive) |
| CCOC(=O)[C@H](CC(C)C)NC(=O)CCC1CC(OC(=O)NCc2ccc3c(c2)OCO3)CC2(CCCC(COC(=O)NCCC(C)C)O2)O1 (some centres undefined) | 0.135 (inactive) |
| COC(=O)CC=C[C@@H](C)[C@@H](C=NOC[C@@H](O)COCc1ccco1)NS(=O)(=O)c1ccc(C)cc1 | 0.0134 (inactive) |
| CON=C(C)CCN1CCCCc2nc(C)c(C)cc21 | -1.41 (inactive) |
| CC(=O)OC[C@H]1O[C@H](CCON=C(C)C)C=C[C@@H]1OC(C)=O | -0.681 (inactive) |
| O=C1CCCC=C1C(O)C1CCCCC1 (centres undefined) | -1.15 (inactive) |
| COC(=O)CC=C[C@@H](C)[C@@H](C=NOC[C@@H](C)[C@H](OCc1ccccc1)C(C)C)OC | -1.61 (inactive) |
| COC(=O)[C@H](C)NC(=O)CC=C[C@@H](C)[C@@H]1C=C[C@H](O)[C@@H](CO)O1 | -1.04 (inactive) |
| C[C@@H](c1ccccc1)N1C(=O)[C@H]2[C@H]3[C@H](O)[C@H](O)CC(=NOCc4ccccc4)[C@@H]3CC[C@H]2C1=O | -0.985 (inactive) |
| O=C1[C@H]2[C@H]3[C@H](O)[C@H](O)CC(=NOC[C@@H](O)COCc4ccco4)[C@@H]3CC[C@H]2C(=O)N1Cc1ccc2c(c1)OCO2 | 0.231 (inactive) |
| CCCNC(=O)OC[C@H]1O[C@H](CCON=C2C[C@@H](O)[C@@H](O)[C@@H]3[C@@H]4C(=O)N(CC)C(=O)[C@@H]4CC[C@@H]23)C=C[C@@H]1Oc1ccc(OC)cc1 | -0.245 (inactive) |
| CC(C)CON=C1C[C@@H](O)[C@@H](O)[C@@H]2[C@@H]3C(=O)N(Cc4ccc5c(c4)OCO5)C(=O)[C@@H]3CC[C@@H]12 | 0.115 (inactive) |
| COc1ccc(COC(=O)NN=C2C[C@@H](O)[C@@H](O)[C@@H]3[C@@H]4C(=O)N([C@@H](C)c5ccccc5)C(=O)[C@@H]4CC[C@@H]23)cc1 | -0.132 (inactive) |
| C[C@@H]1CC[C@H]2C(=O)N3[C@@H](CC[C@@H](C)[C@@H]3c3ccc(Br)cc3)C(=O)N2[C@H]1c1ccc(Br)cc1 | -0.76 (inactive) |
| CCOC(=O)CCN1C(=O)[C@H]2[C@H]3[C@H](O)[C@H](O)CC(=O)[C@@H]3CC[C@H]2C1=O | -0.368 (inactive) |
| COC(=O)[C@H](CCSC)NC(=O)CC=C[C@@H](C)CO | -0.645 (inactive) |
| CCOC(=O)[C@H](Cc1ccccc1)NC(=O)CCC1CC(OC(=O)NCc2cccc3ccccc23)CC2(CCCC(COC(=O)NCCOc3ccccc3)O2)O1 (some centres undefined) | 0.0327 (inactive) |
